Compound activity as filed in PubChem BioAssay.
Hits are enriched below; roughly 11% of the tested compounds scored in any of these assays.
hNpr1 antagonist – blocks ANP-stimulated signaling of human Npr1 receptor. AID 1347048. Potency, µM (titrated, usually from 46.3 µM), inactives show at the top dose activity change, negative = inhibition, usual class: inhibitors. P16066. HEK293 hNpr1 GloSensor cGMP, ANP-stimulated luminescence. 76,000 compounds, 1.6% hits; calls by dose curve; also: nearly all actives have a fitted effect of over 60% in size
Target sequence (P16066 whole entry, looked up): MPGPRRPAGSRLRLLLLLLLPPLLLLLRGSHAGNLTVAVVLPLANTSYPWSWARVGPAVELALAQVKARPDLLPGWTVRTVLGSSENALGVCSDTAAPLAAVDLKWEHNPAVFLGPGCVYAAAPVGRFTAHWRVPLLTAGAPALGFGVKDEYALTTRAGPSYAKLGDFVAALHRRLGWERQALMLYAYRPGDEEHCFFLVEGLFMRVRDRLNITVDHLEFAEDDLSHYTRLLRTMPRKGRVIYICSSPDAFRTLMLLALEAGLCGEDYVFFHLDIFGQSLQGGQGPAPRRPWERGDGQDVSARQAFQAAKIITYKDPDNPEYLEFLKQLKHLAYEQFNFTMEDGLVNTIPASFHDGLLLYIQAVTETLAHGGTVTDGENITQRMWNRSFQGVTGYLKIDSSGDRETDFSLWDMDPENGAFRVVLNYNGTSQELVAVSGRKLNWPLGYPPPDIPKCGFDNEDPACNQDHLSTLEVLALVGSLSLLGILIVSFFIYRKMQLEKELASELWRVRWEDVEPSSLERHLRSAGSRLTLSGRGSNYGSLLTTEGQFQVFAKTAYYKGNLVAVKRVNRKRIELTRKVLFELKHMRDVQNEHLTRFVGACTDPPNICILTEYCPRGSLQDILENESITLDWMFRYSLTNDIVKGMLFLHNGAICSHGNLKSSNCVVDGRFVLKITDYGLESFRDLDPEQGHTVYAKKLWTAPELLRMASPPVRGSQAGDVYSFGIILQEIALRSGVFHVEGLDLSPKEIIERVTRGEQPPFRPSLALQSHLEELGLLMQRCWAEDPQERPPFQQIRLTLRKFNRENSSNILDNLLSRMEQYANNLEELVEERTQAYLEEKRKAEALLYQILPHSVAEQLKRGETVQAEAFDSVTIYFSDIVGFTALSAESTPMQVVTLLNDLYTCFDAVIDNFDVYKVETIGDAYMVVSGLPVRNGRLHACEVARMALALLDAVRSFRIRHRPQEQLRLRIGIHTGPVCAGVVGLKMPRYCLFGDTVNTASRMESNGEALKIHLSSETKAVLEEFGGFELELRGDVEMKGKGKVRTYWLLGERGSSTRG
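HEK293 cells stably expressing human Npr1 and cGMP GloSensor pGS-40F, loaded 2 h with 2% GloSensor reagent, given compound 30 min at room temperature. Luminescence read before and 20 min after 0.1 nM hNppA.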
3T3 cytotox – cytotoxic compounds in NIH 3T3 cells; NIH 3T3 viability, CellTiter-Glo ATP luminescence, 48-72 h; Potency, µM (highest dose often 96.7 µM), for the others: at the highest dose activity change, negative = cytotoxicity, hits mostly inhibitors; 94,000 compounds, 4.3% hits; AID 1345082; also: nearly all actives have a fitted effect of over 55% in size
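First NIH 3T3 cells are plated at 400 cells/well; next compound is pinned in; then plates incubate 48 or 72 hr at 37 °C; finally CellTiter-Glo is added and luminescence read after 10 min.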
Luciferase inh – inhibitors of firefly (Photinus pyralis) luciferase; Potency, µM (titrated, usually from 115 µM), actives largely listed as inhibitors; AID 1347043; purified P. pyralis luciferase, luminescence, biochemical; 76,000 compounds, 2.5% hits; also: nearly all actives have a fitted effect of over 65% in size
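Cell-free enzyme assay, 10nM P. pyralis luciferase, luciferin and ATP each at 10uM. Inhibition profiled over a 6-point titration, read as luminescence.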
HEK cytotox – HEK 293 cell cytotoxicity; HEK 293 viability, ATP luminescence (CellTiter-Glo), 48-72 h; Potency, µM (series often up to 115 µM), for the others: at the top dose activity change, negative = cytotoxicity, actives largely listed as inhibitors; 94,000 compounds, 6.6% hits; AID 1345083; also: nearly all actives have a fitted effect of over 60% in size
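ATP-coupled CellTiter-Glo luminescence served as viability read-out, recorded 10 min after reagent addition at room temperature. HEK 293 cells, 250 cells/well, had been incubated with pintool-transferred compound for 48 or 72 hr at 37 degree Celsius.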
* hit, by the source's call; i = inactive; u = inconclusive; x = no result given; ! = a repeat was not active; [ ] = remark or other dose. Unless noted, calls follow the shape of the dose curve; as a rule, active = well fitted curve in the direction sought with a large enough effect; inconclusive = small, poorly fitted or top-dose-only effect, or another doubt; inactive = no such curve, though single readings can be large; an effect the other way counts as inactive or inconclusive. % is scaled to controls: 0 for no effect and ±100 for the full control effect; potency is read from the fitted curve at half-maximal effect.

SMILES	hNpr1 antagonist	3T3 cytotox	Luciferase inh	HEK cytotox
O=C(c1nc2sccn2c1-c1cccnc1)N1CCOCC1	x	-5%[138 µM]	x	-19%[172 µM]
COCCN1Cc2ccc(Nc3ccc(OC)cc3)nc2C(C)(C(=O)Nc2ccccc2)C1 (stereo not given)	4%	u	u	u
C=CCO[C@@H]1CCN2C(=O)c3cc(-c4cccc(C(F)(F)F)c4)ccc3NC(=O)[C@H]12	-1%[70.6 µM]	u	i	71µM*
CC(C)C[C@@H]1N[C@H](C(=O)NC2CCC2)Cc2c[nH]c3cccc1c23	3%[70.6 µM]	50µM*	i	45µM*
COc1cccc(C(=O)NCCNC(=O)c2ccc(-c3cncnc3)cc2)c1	x	-23%	x	u
Cn1ccc2c(C(=O)NCc3cccnc3)nc(-c3ccccc3C#N)cc21	-6%[70.6 µM]	25µM*	i	-18%[172 µM]
CC(C)C[C@@H]1N[C@H](C(=O)NC2CCCC2)Cc2c[nH]c3cccc1c23	-4%[70.6 µM]	50µM*	i	32µM*
COc1ccc(C(=O)NC2CCN(Cc3ccc(-c4ccccc4OC)cc3)C2)cc1 (stereo not given)	x	22µM*	x	u
COC[C@H]1C[C@@H](NC(=O)c2nc3ccccc3s2)[C@H](O)[C@@H]1O	-9%[70.6 µM]	-7%[138 µM]	i	-5%[172 µM]
CN1Cc2ccc(NCc3ccccc3)nc2C(C)(C(=O)NCc2ccc3c(c2)OCO3)C1 (stereo not given)	-28%	u	i	u
CNC(=O)C1CCCN(Cc2cccc(-c3cccs3)c2)C1 (stereo not given)	x	-29%[138 µM]	x	100µM*
Cc1ccsc1C(=O)N1CCC(CCC(=O)N2CCC(Cc3ccccc3)CC2)CC1	u	u	i	45µM*
C=CCCOC(=O)N1CCC(=O)N(CC)C[C@H]2COc3cc(OC)ccc3[C@H]21	x	u	x	5%
CCN1c2cc(C(=O)Nc3ccc(F)c(Cl)c3)ccc2C(=O)N2CCCC21 (stereo not given)	-5%	u	i	u
Cn1nc(C(=O)NCc2cccnc2)c2c1CN(C(=O)CC1CCCCC1)C2	x	-29%	x	-27%
Fc1ccc(NC(=S)N[C@H]2CO[C@H]3[C@@H]2OC[C@@H]3n2nnnc2Oc2ccc(-n3cncn3)cc2)cc1	u	u	i	u
O=C(c1ccc2c(c1)OCO2)N1CCC2(CC1)N(c1ccccc1)C(=O)CS2(=O)=O	3%	1%	i	3%
Cn1nccc1-c1cc2c(ccn2C)c(C(=O)NCc2cccnc2)n1	3%[70.6 µM]	28µM*	i	-27%[172 µM]
Cc1nn(-c2ccccc2)c2c1C(C(C)C)N(C1CCN(C(=O)c3ccccc3)CC1)C2=O (stereo not given)	x	u	x	45µM*
CCN1C(=O)C2(CCN(S(=O)(=O)Cc3ccc(Cl)cc3)CC2)c2ccccc21	-12%	25µM*	i	35µM*
CC(C)c1nc2c(c(-c3ccc(O)cc3)n1)CN(Cc1ccc(N(C)C)cc1)CC2	8%	-29%	i	79µM*
O=C(NCCc1ccc(F)cc1)C1CCCN(Cc2cccc(-c3cccs3)c2)C1 (stereo not given)	x	u	x	28µM*!
O=C(CN1C(=O)NC(c2ccc(Cl)cc2)C2=C1COC2=O)NCCc1ccc(Cl)cc1 (stereo not given)	-26%	u	i	45µM*
O=C(NCCCc1ccccc1)c1cccc2c1CCN2C(=O)C1CC1	-12%	u	i	u
CNC(=O)c1ccc2c(c1)OCCN(c1ccccc1)C2	1%[70.6 µM]	-25%[174 µM]	i	u
SMILES	hNpr1 antagonist	3T3 cytotox	Luciferase inh	HEK cytotox
Cc1ccc(-c2noc([C@@H]3Cc4nc[nH]c4CN3C(=O)c3ccccc3)n2)cc1	-1%[70.6 µM]	-19%[174 µM]	40µM*	0%[172 µM]
Cc1ccc(CNC(=O)CN2C(=O)C(c3ccccc3)=NC23CCCCC3)cc1	-6%	u	i	u
Cc1ccccc1-c1cnc2[nH]cc(CC(=O)NCCN(C)C)c2c1	-15%[70.6 µM]	u	i	40µM*
COCCNC(=O)[C@H]1C[C@H](Oc2ccccc2)CN1Cc1cccn1C	5%	-1%	i	u
O=C(C1CCOCC1)N1CCC(Oc2ccccc2-c2nc(-c3ccccc3)no2)C1 (stereo not given)	2%	u	i	32µM*
COC(=O)[C@@H]1Cc2c([nH]c3ccccc23)[C@H]2C[C@@H](NCCN3CCOCC3)C[C@@H](c3ccc(F)cc3)N21	-2%	u	i	28µM*
COc1cccc([S+](=O)([O-])NC2CCN(c3ccc4nnc(-c5ccccc5)n4n3)CC2)c1	x	14µM*	x	25µM*
O=C(c1ccc(Cl)cc1)N1CCNc2cnc(Nc3cccc(C(F)(F)F)c3)nc2C1	u	22µM*	i	32µM*
Clc1ccc(C2Cn3nnc(-c4nc(-c5ccccn5)no4)c3CO2)cc1 (stereo not given)	-14%	-30%	u	-25%
O=C(Nc1ccc(F)cc1)c1ccc(Cn2ccn3nc4c(c3c2=O)CCCC4)cc1	0%	-22%	i	-16%
COc1ccc(-c2cc(N3CCC(NC(=O)c4ccc(Cl)s4)CC3)n[nH]2)cc1	-28%	u	i	25µM*
O=C(Nc1ccc(-c2nnc3n2CCCC3)cc1)c1cccc(Cl)c1	-3%	u	i	u
COc1ccc(CN2CCc3nc(C(=O)Nc4ccccc4)oc3CC2)cc1	25µM*	u	20µM*	u
CC1CCN(C(=O)c2ccc(-c3ccc(N4CCSCC4)nc3)cc2)CC1	u	u	u	20µM*
O=c1c2nc(-c3ccc(O)c(F)c3)ccc2ncn1Cc1ccccn1	2%[70.6 µM]	79µM*	i	-7%[172 µM]
Cc1ccc(-c2noc([C@@H]3Cc4nc[nH]c4CN3C(=O)NC3CCCCC3)n2)cc1	-22%[70.6 µM]	u	i	2%[172 µM]
OCC1(Cc2cccc(Cl)c2)CCCN(Cc2nc(-c3ccc(F)cc3)cs2)C1 (stereo not given)	-23%	u	i	79µM*
O=C(c1nccc2ccccc12)N1CCC2(CC1)NCCc1c2[nH]c2ccccc12	0%	-11%	i	-26%
CCCC(=O)N1CC2(CCCN2Cc2cccnc2)Cc2ccccc21 (stereo not given)	x	-24%	x	u
COc1cc2c(cc1OC)C(CNC(=O)c1ccco1)N(C(=O)Nc1cccc(F)c1)CC2 (stereo not given)	1%	-19%	i	45µM*
CCNC(=O)N1C[C@@H](F)[C@@H](OCc2nc3ccc(C)cc3[nH]2)C1	3%[70.6 µM]	3%[138 µM]	63µM*	1%[172 µM]
COc1ccc(-c2cc(N3CCCC(NC(=O)c4cc(C)cc(C)c4)C3)n[nH]2)cc1 (stereo not given)	-17%	40µM*	u	45µM*
Cc1cc(C)cc(-c2ccc(CN3CCCC3C(=O)NCc3ccc4c(c3)OCO4)cc2)c1 (stereo not given)	x	35µM*	x	50µM*
COc1ccc(-c2[nH]nc3ncc(C(=O)NCc4ccc(F)cc4)nc23)c(C)c1	-19%[70.6 µM]	22µM*	i	32µM*
Cn1ncc2c(C(=O)NCCc3ccc(F)cc3)cc(-c3ccc([S+](C)(=O)[O-])cc3)nc21	x	-6%	x	-3%
